# Source: PubChem BioAssay AID1508600 (Functional Genomics Laboratory (NCATS/FGL), 2020)
# The campaign covered roughly 53,000 sequences. About 3,700 (7%) were called active.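 Rule for the calls: active = gene knockdowns whose robust z-score for IL-1 alpha signal is at least 2 or at most -2, so actives lie on both sides; inactive = the rest.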 Many of the other results were omitted from the sample, so actives are more common in it than they were.
# Test: Components of the Cytosolic LPS Sensing Pathway: Gene Identification via Genome-wide siRNA Screen;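 note: robust z of the log signal after scaling to non-targeting control siRNA wells of the plate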
# Details: RAW264.7 macrophages, IL-1a HTRF, actives lie on both sides, screened at 100 nM (by protocol), cells primed 5 h with Pam3CSK4 first
# Summary of the method: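 IL-1a HTRF of supernatants after 24 hour LipidA transfection of Pam3CSK4-primed (5 hours) RAW264.7 cells, 48h post-siRNA transfection (100 nM). Scores: percent of plate negative-control median, then log-based robust z-score.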
row,Sequence,z-score
1,GGGACUUGAUCUCCUGAGUTT against Krtap4-2,-0.223 (inactive)
2,GGAAUCCUCUGAAUAACCUTT against Vmn1r172,-1.14 (inactive)
3,GGUGUACCAGCAUAGCUGUTT against Hps5,1.24 (inactive)
4,GGUCCAGAUUGCUUAGAUGTT against Zbtb11os1,-0.398 (inactive)
5,GGACUUGAUUGAAGUCAUATT against Tmem132d,0.242 (inactive)
6,GGAAGACUUGGCUACACAATT against Rab40c,-1.04 (inactive)
7,GGAACUUUCCUUUUUUGUCTT against Serpinb5,0.889 (inactive)
8,CGCUGCCUAAACAAGAUUATT against Cacna1f,3.28 (active)
9,GGUAUCAUCUAUAGAGACUTT against Prkch,-0.265 (inactive)
10,CGGCUAAAUGCAAGUAAAGTT against Rgma,-1.07 (inactive)
11,CGGACAUAGUCCAUCAUUCTT against Aig1,1.47 (inactive)
12,GCAGGUCUUACCAGAUCGATT against Thap3,-0.765 (inactive)
13,GGGUUGGUAUAGCUUUCAGTT against Zfp619,-0.948 (inactive)
14,CCUUCUAAUUAUCACCAAATT against Arhgap18,-0.102 (inactive)
15,GGCAUGAAUGAGUUUAUCATT against Vps8,-1.12 (inactive)
16,GGACACAAAGAAGAAGAGGTT against Tarsl2,0.707 (inactive)
17,GCACCAAAAUACACGAAAGTT against Ptpdc1,-1.11 (inactive)
18,GCUGGCUGUUGGAUAAGUGTT against Olfr1112,2.45 (active)
19,GCUGUUCCACAUUGAAGUGTT against Pcdh18,2.84 (active)
20,GUUGAGUGGCUGUGAUAUATT against Nms,-0.00159 (inactive)
21,CGUUACCAUGAGAGUUAAUTT against Pcdhb19,3.83 (active)
22,GGAUCUUGACUUUGAUAUGTT against Trpm4,0.0632 (inactive)

row,Sequence,z-score
1,GCAGUCUUCCCUCAUCCUUTT against Cox8a,1.74 (inactive)
2,GGCUAAAACUGCACAUAAATT against Pyroxd1,-3.43 (active)
3,GCAGACAGAGUUUUAACGUTT against Fancl,-0.381 (inactive)
4,GUGCCUUUGUGGUCUUCCUTT against Tmem179,-1.16 (inactive)
5,GGUUUGAGUGGAAAAUUCATT against Csn1s2b,0.904 (inactive)
6,CCUCUGUUAUGGUAAUUCUTT against Olfr1323,-0.371 (inactive)
7,CCCGAAUUGACAACAUCGUTT against Olfr855,0.566 (inactive)
8,CCCUCCACAGAUGAACACCTT against Lgals4,-2.02 (active)
9,GGACAAAUGACUGGUACCCTT against Gorasp2,-0.314 (inactive)
10,GGCUGAGAACAAUAUGUAUTT against Ccdc80,0.323 (inactive)
11,GUACACCAGUGGAAGCACATT against Sprr2b,-1.91 (inactive)
12,GGAGAAAAACAUCAUUGAATT against Reck,-0.102 (inactive)
13,GGUUCCCUUUUUCAUCUAATT against 4632433K11Rik,3.08 (active)
14,CCAGCUUUCAUUAACUUUATT against Ppp1r10,-0.571 (inactive)
15,GGAUAACUGCUUCAUUUCCTT against Agbl1,0.62 (inactive)
16,GCUUACAUCCAAGCCGUCUTT against Prss41,0.283 (inactive)
17,CGAACAAGCCAUGUUUACATT against Gvin1,0.811 (inactive)
18,CCUGAUCCGAUCAUCAGGATT against Cytip,0.133 (inactive)
19,CGACUUCAUAAGGUAUGCATT against Tnfrsf22,-0.793 (inactive)
20,CCUGUCGUUCCUCCUUACATT against Sec11a,-1.29 (inactive)
21,GGAAAUGCCAUUUGAUUUGTT against Rfpl4,0.599 (inactive)
22,GGGCAAAUGAUAUAAGGAUTT against Ndufa12,-0.585 (inactive)

row,Sequence,z-score
1,CCAGUGGAGUAAACUGUAATT against Ltbp1,2.24 (active)
2,GGCUUCUUUAUGUUUCCUUTT against Usp48,-1.46 (inactive)
3,CCUGAUCUAAUCCUAAAUGTT against Pgr,-0.171 (inactive)
4,GGUGGCAGUCACCAUUCUUTT against Il17rd,-0.364 (inactive)
5,ACUCAGUCAUUAAAGAGUGTT against G430095P16Rik,0.447 (inactive)
6,GGUGAUGCCUUAUUUUGAATT against Ap5s1,-1.1 (inactive)
7,GGAUGUGAUGAAGUUGGCCTT against Olfr78,-1.96 (inactive)
8,CGUACUAUAGUAAAUCCAGTT against Clk1,2.4 (active)
9,GCAAGACACUUGAUAACUCTT against Znrd1as,2.34 (active)
10,GGAAUGUGUUGAAAUAUGATT against P4ha3,0.0288 (inactive)
11,GGACUGACUGGAUUUUUCCTT against Adamts12,-0.102 (inactive)
12,GGCUGCUUAUAAAAUUUUCTT against Mipep,0.398 (inactive)
13,GGAGUACUGGGCAUAUAAATT against Slc29a3,-0.324 (inactive)
14,GCUCUUACAUAGAACUUUGTT against Tpbg,-0.218 (inactive)
15,GCCGUCAGACAAGGAGGAATT against Magi1,2.43 (active)
16,GCGGUAAGAACGUGGAACUTT against Tent5b,0.536 (inactive)
17,GCUAGCAGAGAUACAAUGUTT against Rasal3,3 (active)
18,GCCUUGUCUUCCUUCAGUGTT against Sprr2a1,-0.172 (inactive)
19,CCAUGUGCUGUGCACUACGTT against Chst14,0.358 (inactive)
20,GGCAUUUGAGUGGACUGUUTT against Hirip3,0.421 (inactive)
21,GGAUGAGAACAGCAACCAGTT against Bcl7b,-2.22 (active)
22,CGGCUCUUCAAUAGAGCCUTT against Olfr123,-0.265 (inactive)

row,Sequence,z-score
1,GCGUAAUUCCAGCAGAUGUTT against Mepe,1.74 (inactive)
2,GGCUUCAGAUUUCGAUAUGTT against Nfkb2,1.02 (inactive)
3,GGAACAGAGCCUUUCUCAGTT against Rnf183,-0.153 (inactive)
4,GGUGAACAGAAGGACAGAUTT against Gm4736,0.479 (inactive)
5,GCCCUACCAAAAGGAUGAUTT against Cfap300,-2.02 (active)
6,GGGACAGAUACUAAACUCUTT against Wfdc2,3.49 (active)
7,UGUACUGAUACAUACUUCCTT against Olfr1249,-0.487 (inactive)
8,CCUCUUUCGACAAGAGCUCTT against Atp1a3,0.904 (inactive)
9,GGAGAGACUUGAGAUUGUCTT against Ptx3,0.245 (inactive)
10,GCAGUGAUCCGGAACAAAUTT against Tmc3,-0.455 (inactive)
11,CCGAAAAGUGUGGCGAGAATT against Arid3c,-0.285 (inactive)
12,GCCUAAAAAAUCUCUGUGATT against Zswim3,-2.77 (active)
13,GGAACCAGUUUAAAUGAUUTT against Marchf7,0.04 (inactive)
14,GGGAAUAAUGUCUAGUUUGTT against Fam126a,0.215 (inactive)
15,UCAAACUAGGUGCUGUUGUTT against Olfr584,0.998 (inactive)
16,GGAGUCUUGGAAAAAAGGCTT against Rep15,-1.65 (inactive)
17,GGAACUCCUGGAGCAGAACTT against Tbc1d10b,-2.52 (active)
18,CCUGUGCUCUGAGUUUGGCTT against Tmem270,0.00319 (inactive)
19,CCUUUCAUACCUUAGGUUATT against Slc25a44,-0.42 (inactive)
20,GCACCAUGAAUUCUAUUGCTT against Kcnmb1,-0.24 (inactive)
21,CGACUCUUGCCUGUUCGUGTT against Adamtsl5,-2.48 (active)
22,GGCAGCUGUAGAGGUGUUCTT against Haus7,2.36 (active)

row,Sequence,z-score
1,GCCAGACACUUAAUCCCGUTT against Unc13d,0.147 (inactive)
2,GAAGCCUAAUCCCUUAAUCTT against Oas1g,1.07 (inactive)
3,CCCAGAAGCCUUAUCGUCUTT against Mzt1,2.37 (active)
4,GGAGAUCCGGAAUUUUUAATT against Per2,-0.0639 (inactive)
5,GGCACCAUCUAUUAUUUUCTT against Psmc3,-2.45 (active)
6,CCAUGCUGAUUGCUCCGACTT against Cass4,1.46 (inactive)
7,GCACAAUGGAAGGUGUCCUTT against Tas2r114,0.597 (inactive)
8,CCUCUUCGGGAAAAUUCUATT against Dao,-0.083 (inactive)
9,GCUAUGUGUACAGCUGCUGTT against Vmn1r62,0.21 (inactive)
10,GGAAGACCUAAACAACGGCTT against Dusp10,-1.55 (inactive)
11,UAACAGACCAGUAAAGGCCTT against Klra21,0.322 (inactive)
12,GGAUGAUAUCUCAGUCAUGTT against Sult2a8,0.462 (inactive)
13,CCUGGACAAGCUAUACCUUTT against Cdc45,0.952 (inactive)
14,GGAAUGAGGUUUGUAGACUTT against Arsg,-0.765 (inactive)
15,GGUGGUCUUUUCCCAGCAGTT against Msrb3,0.793 (inactive)
16,GUUCUGCUUUUUGUCAUAUTT against Olfr1431,-0.79 (inactive)
17,CGCCAAACAGGCUAGAUCUTT against Ephb2,-0.101 (inactive)
18,GGGCAAAAUCGUGUCAAGCTT against Dpp9,0.253 (inactive)
19,GGCUAUGUUCACCUGUGGATT against Kbtbd12,-2.66 (active)
